The structures appear in SMILES notation. Inconclusive results are not listed. Calls of active or inactive are those of the source. Calls come from the whole dose curve; as a rule, active = well fitted cell-killing curve with a large enough effect; inconclusive = small, poorly fitted or top-dose-only effect, or effect the other way; inactive = no such curve, though single readings can be large or run the other way.
Potency is the fitted concentration of half-maximal effect.

The nature of this assay: Quantitative High-Throughput drug screen in 47 multiple myeloma cell lines against the NCATS MIPE library collection: KMS27_JCRB cell viability assay (AID 1918970). Note: nearly all actives have a fitted effect of over 30% in size. As to conditions: KMS27 myeloma cells, CellTiter-Glo ATP viability, 48 h; viability (% of DMSO): at 45.8 µM (top of the series). The text has this: PI: Beverly A. Mock Ph.D.
Laboratory of Cancer Biology and Genetics,
Center for Cancer Research, National Cancer Institute,
National Institute of Health, Bethesda, Maryland
Drug resistance and disease progression are common in multiple myeloma (MM) patients, underscoring the need for new therapeutic combinations. […] We hypothesized that effective combinations would reduce MYC expression and enhance p16 activity. […] These preclinical data identify potentially useful drug combinations for evaluation in drug-resistant MM and reveal potential mechanisms of combined drug sensitivity.
Described herein is the primary MIPE qHTS used to cherrypick compounds. Validated compounds were then further tested for potential synergistic activiy.
[1] Peat TJ, Gaikwad SM, Dubois W, Gyabaah-Kessie N, Zhang S, Gorjifard S, Phyo Z, Andres M, Hughitt VK, Simpson RM, Miller MA, Girvin AT, Taylor A, Williams D, D'Antonio N, Zhang Y, Rajagopalan A, Flietner E, Wilson K, Zhang X, Shinn P, Klumpp-Thomas C, McKnight C, Itkin Z, Chen L, Kazandijian D, Zhang J, Michalowski AM, Simmons JK, Keats J, Thomas CJ, Mock BA. Drug combinations identified by high-throughput screening promote cell cycle transition and upregulate Smad pathways in myeloma. […] Epub 2023 Jun 24. PMID: 37356470; PMCID: PMC10408729.
SEQUENCE No. (e.g., 1, 2, 3, etc.); […] (e.g., Cells, Incubation, Reagent, etc.); VALUE and DESCRIPTION.
1; Cells; 5 uL; white, solid bottom 1536-well Greiner assay plate.
2; Compounds; 23 nL; Kalypsis pin tool (Wako USA) equipped with a 1536-well pin head to transfer to the assay plates.
3; Incubation; 48 hours; 37C incubation.
4; Reagent;5uL; CellTiter Glo (Promega).
5; Detector; 425V; Luminescence; Viewlux PerkinElmer.
NOTES (numbers refer to Sequence numbers above)
1. The cell-based screening methods employed in this study were like those previously published. Briefly, the corresponding myeloma cell lines were screened in 1,536-well plates with 500 cells, 5-uL per well for inhibition of cell viability (assessed by measuring ATP levels with CellTiterGlo).
2. NCATS MIPE 4.0 library of approved and investigational drugs were added using the Kalypsis pin tool. Wells treated with DMSO only for 100% viability and media only wells for 0% viability were used as controls.
3. The assay plates were covered and incubated for 48 hours in a 37C, 5% CO2 incubator with controlled humidity.
4. After 48 hours, CellTilter-GloTM luminescent substrate mix (Promega) reagent was added to the assay plate and plates we incubated for 5 min at room temperature.
5. Signal was measured as median relative luminescence units on a ViewLux (PerkinElmer) multiplate reader.
[1] Heske CM, Davis MI, Baumgart JT, Wilson K, Gormally MV, Chen L, Zhang X, Ceribelli M, Duveau DY, Guha R, Ferrer M, Arnaldez FI, Ji J, Tran HL, Zhang Y, Mendoza A, Helman LJ, Thomas CJ. Matrix Screen Identifies Synergistic Combination of PARP Inhibitors and Nicotinamide Phosphoribosyltransferase (NAMPT) Inhibitors in Ewing Sarcoma. Clin Cancer Res. 2017 Dec 1;23(23):7301-7311. doi: 10.1158/1078-0432.CCR-17-1121. Epub 2017 Sep 12. PMID: 28899971; PMCID: PMC6636827.
(In general: Cellular ATP, detected with luciferase, serves as a proxy for viable cell number.)
Consider `COc1c(C)cnc(Cn2cnc3c(Cl)nc(N)nc32)c1C`, for which the Potency is 0.209 µM (active).
Take `CCC(=O)NCC[C@@H]1CCc2ccc3c(c21)CCO3`: the Potency result is “inactive”.
With `Cc1ccc(S(=O)(=O)Nc2nc3ccccc3nc2Nc2ccc3nsnc3c2)cc1`, the Potency is 0.162 µM (active).
Then `O=C(NC[C@H](O)CO)c1ccncc1Nc1ccc(I)cc1F`, with 1.48 µM (active); and `CN(C)CCOc1ccc(-c2nc(-c3ccc4c(c3)CCC4=NO)c(-c3ccncc3)[nH]2)cc1`, with 6.62 µM (active).
Then `COC(=O)Nc1ccc(-c2nc(N3CCOCC3)c3cnn(C4CCN(C(=O)OC)CC4)c3n2)cc1`, with 0.0833 µM (active); and `O=c1[nH]nc(OCCCc2ccc(Cl)cc2)c(NCc2cccnc2)c1Br`, with 7.43 µM (active); and `O=C(O)CCC=CCC[C@@H]1[C@H](N2CCCCC2)[C@@H](O)C[C@@H]1OCc1ccc(-c2ccccc2)cc1`, with “inactive”.
As to `O=S(=O)(O)c1ccc2cc(N=Nc3cc(S(=O)(=O)O)c4cccnc4c3O)ccc2c1`, the Potency entry was “inactive”.
Consider `CCCCn1c(=O)n(Cc2ccccc2F)c(=O)c2[nH]c(Cc3ccc(NC(C)=O)cc3)nc21`, for which the Potency entry was “inactive”.
For `CCCCC[C@H](O)C=C[C@H]1[C@H](O)CC(=O)[C@H]1CC=CCCCC(=O)O`, the Potency entry was “inactive”.
Under `CNC1CCC(N(Cc2cccc(-c3ccncc3)c2)C(=O)c2sc3ccccc3c2Cl)CC1` (stereo not given) stands 18.7 µM (active); under `CCCCC[C@H](O)C=C[C@H]1[C@H](O)CC(=O)[C@H]1CCCCCCC(=O)O`, “inactive”; under `N#CC(c1ccnc(NCCc2cccnc2)n1)c1nc2ccccc2s1` (stereo not given), 7.43 µM (active).
On to `C=C[C@@H]1CN2CCC1C[C@@H]2C(O)c1ccnc2ccc(OC)cc12` (stereo not given in full), for which the Potency result is “inactive”.
In the case of `CCC[C@H](N[C@@H](C)C(=O)N1[C@@H]2CCCC[C@H]2C[C@H]1C(=O)O)C(=O)OCC`, the Potency was 14.8 µM (active).
Then `Cc1ccc(C(=O)N(CCCN)[C@@H](c2oc3cc(Cl)ccc3c(=O)c2Cc2ccccc2)C(C)C)cc1`, with “inactive”; and `CNC(=O)c1ccc2c(C(=Nc3cccc(CN(C)C)c3)c3ccccc3)c(O)[nH]c2c1`, with 2.35 µM (active).
`Nc1ncnc2c1ncn2[C@@H]1O[C@H](CO)[C@@H](O)[C@@H]1O`: the Potency was 0.418 µM (active).
Under `C=CCc1cccc(C=NNC(=O)CN2CCN(Cc3ccccc3)CC2)c1O` stands 5.26 µM (active).
As for `CCCCC(C)(C)[C@H](O)C=C[C@H]1[C@H](O)CC(=O)[C@H]1CC=CCCCC(=O)O`, the Potency result is “inactive”.
Under `CCCCCCOC(=O)N=C(N)c1ccc(NCc2nc3cc(C(=O)N(CCC(=O)OCC)c4ccccn4)ccc3n2C)cc1` stands 11.8 µM (active); under `O=[N+]([O-])c1ccc(Nc2ccccc2-c2ccccc2)c2nonc12`, 20.9 µM (active).
`C[C@H]1[C@H](O)O[C@@H]2O[C@@]3(C)CC[C@@H]4[C@H](C)CC[C@@H]1[C@@]24OO3`: the Potency is 13.2 µM (active).
Under `CC(C)C[C@@H](N)[C@H](O)C(=O)N[C@H](C(=O)N[C@H](C(=O)N[C@@H](CC(=O)O)C(=O)O)C(C)C)C(C)C` stands “inactive”; under `NC(=O)c1ccc(N(C(N)=O)c2c(F)cccc2F)nc1-c1ccc(F)cc1F`, “inactive”; under `Nc1ncnc2c1c(-c1cccc(OCc3ccccc3)c1)cn2C1CC(CN2CCC2)C1` (stereo not given), 1.87 µM (active).
As for `NS(=O)(=O)c1cc(Cl)c(Cl)c(S(N)(=O)=O)c1`, the Potency entry is “inactive”.
Then `CCOC(=O)[C@H]1O[C@H]1C(=O)N[C@@H](CC(C)C)C(=O)NCCC(C)C`, with “inactive”; and `CNC(=O)[C@H](CC1=CN=C2C=CCC=C12)NC(=O)[C@@H](CC(=O)NO)CC(C)C`, with 0.0935 µM (active); and `CN(CC=CC#CC(C)(C)C)Cc1cccc2ccccc12`, with “inactive”.
Under `CO[C@H]1/C=C\O[C@@]2(C)Oc3c(C)c(O)c4c(O)c(c5c(nc6cc(C)ccn65)c4c3C2=O)NC(=O)C(C)=CC=C[C@H](C)[C@H](O)[C@@H](C)[C@@H](O)[C@@H](C)[C@H](OC(C)=O)[C@H]1C` stands 18.7 µM (active); under `O=C(O)C1=CC(O)C(O)[C@H](O)C1` (stereo not given in full), “inactive”.
Under `CC1C(=O)OC2C(O)C34C5CC(C(C)(C)C)C36C(OC(=O)C6O)OC4(C(=O)O5)C12O` (stereo not given) stands “inactive”; under `CN1N=C(N)c2cn([C@@H]3O[C@H](COP(=O)(O)O)[C@@H](O)[C@@H]3O)c3ncnc1c23`, 0.0662 µM (active).
As for `COc1cccc(OC)c1-c1cc(C(=O)NC2(C(=O)O)C3CC4CC(C3)CC2C4)nn1-c1ccnc2cc(Cl)ccc12` (stereo not given), the Potency result is “inactive”.
Consider `COc1cc(N2CCN(C)CC2)ccc1Nc1nc(N)c(C(=O)c2c(Cl)cccc2Cl)s1`, for which the Potency is 23.5 µM (active).
Then `CC1(C)OC2CC3C4CC(F)C5=CC(=O)C=CC5(C)C4C(O)CC3(C)[C@]2(C(=O)CO)O1` (stereo not given in full), with “inactive”; and `CCC=CC[C@H]1C(=O)CC[C@@H]1CC(=O)OC`, with “inactive”.
Then `COc1cc2nc(-c3cc(F)ccc3O)nc(N[C@@H]3CNC[C@@H]3C(C)(C)O)c2cc1OC`, with 5.9 µM (active).

These data come from PubChem BioAssay (NCATS).
